A selection: hits, their analogues and other compounds. The true share with any hit is near 21%.
CYP2C19 inhib – inhibitors of human CYP2C19; CYP2C19 Supersomes, luciferin-H EGE luminescence, 30 min; 96,000 tested, 21% active; P33261; inhibition, % at 5 µM;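 active = CYP2C19 inhibition above a set limit at 5 µM in the primary screen, cut at about 50% in these data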;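 note: plate controls were negative control wells for no effect and 2.5 mM tranylcypromine positive control for full effect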
MRP resist rev – MRP-mediated drug resistance reversal; H69AR cells + 2 uM doxorubicin, CellTiter-Glo, 72 h; differential viability (reversal), % at 10 µM; 85,000 tested, 0.04% active;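 active = viability drop by adding the cancer drug above about 55%, with treated viability meeting a 40% cutoff, limit read from the data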;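 note: viability without doxorubicin minus viability with 2 µM doxorubicin for each compound; larger differential means the compound sensitizes cells more to doxorubicin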
CYP2C9 activ – increases human cytochrome P450 2C9 activity; recombinant CYP2C9, luciferin-H conversion, luminescence; active compounds read high; factor 1 = untreated enzyme, 0 = blocked; activation factor at 5 µM; 96,000 tested, 1.4% active;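 active = activation factor of 2 or more for CYP2C9 at a 5 µM dose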;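 note: 0 = sulfaphenazole-blocked wells and 1 = vehicle-only wells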
Target sequence (P11712 whole entry, looked up): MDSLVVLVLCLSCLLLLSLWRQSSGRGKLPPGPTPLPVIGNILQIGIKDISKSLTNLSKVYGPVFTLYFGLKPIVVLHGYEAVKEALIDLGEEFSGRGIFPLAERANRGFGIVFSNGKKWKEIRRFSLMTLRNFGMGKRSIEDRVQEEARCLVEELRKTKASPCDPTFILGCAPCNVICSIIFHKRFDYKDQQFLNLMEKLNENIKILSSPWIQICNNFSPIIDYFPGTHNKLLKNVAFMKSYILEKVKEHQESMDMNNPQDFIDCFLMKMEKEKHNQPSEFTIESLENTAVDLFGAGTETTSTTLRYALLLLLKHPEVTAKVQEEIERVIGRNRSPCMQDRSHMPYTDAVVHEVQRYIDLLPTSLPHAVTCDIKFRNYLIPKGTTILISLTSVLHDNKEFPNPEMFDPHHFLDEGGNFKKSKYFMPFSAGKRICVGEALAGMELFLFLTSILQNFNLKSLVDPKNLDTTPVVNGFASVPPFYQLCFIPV
CYP2C9 inhib – human CYP2C9 inhibition; AID 777; inhibition, % at 5 µM; CYP2C9 Supersomes, luciferin-H conversion, luminescence; 96,000 tested, 20% active;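 active = blocking of liver enzyme CYP2C9 beyond about 50% at 5 µM, limit read from the data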
CYP2C19 act – cytochrome P450 2C19 (human) activation. 96,000 tested, under 10 active. activation factor at 5 µM. recombinant CYP2C19, luciferin-H EGE luminescence; active compounds read high; 0 = fully inhibited enzyme, 1 = untreated enzyme;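 active = activation factor of at least 2 at 5 µM in the primary screen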;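 note: 0 = wells with 2.5 mM tranylcypromine and 1 = vehicle-only wells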
MRP-1 activ – activates MRP-1 | viability increase, % at 10 µM | AID 799 | 140,000 tested, 0.61% active | H69AR cells + doxorubicin, viability rescue, CellTiter-Glo;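 active = viability gain under doxorubicin at or above a set limit, the compound median plus 3 SD, cut at about 4.7% in these data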;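 note: MRP-1 overexpressing cells given doxorubicin 25 µM after compound pretreatment; 18-22 h compound pretreatment then 72 h with doxorubicin before readout; 0% = doxorubicin-only wells and 100% = vehicle-treated cells without doxorubicin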
Active calls of the source: *; nt = not tested or not shown.

SMILES	CYP2C19 inhib	MRP resist rev	CYP2C9 activ	CYP2C9 inhib	CYP2C19 act	MRP-1 activ
CO/N=C(/CS(=O)c1ccc(Br)cc1)c1ccc(OC)cc1 (stereo unspecified)	100*	-2	0.1	88*	0	-4
CCOC(=O)Nc1nc(-c2ccc(Cl)cc2Cl)cs1	nt	nt	nt	nt	nt	-1
CCN(CC)S(=O)(=O)c1ccc2oc(C(=O)NC3CCCc4ccccc43)c(C)c2c1 (stereo unspecified)	25	5	0.4	59*	0.7	-1
Cc1csc(NC(=O)c2sc3nc(-c4cccs4)ccc3c2N)n1	59*	-14	0.2	81*	0.4	-2
COC(=O)C(NC(=O)c1ccccc1Cl)(Nc1ncc(S(=O)(=O)c2ccc([N+](=O)[O-])cc2)s1)C(F)(F)F (stereo unspecified)	3	nt	0.1	87*	1	-1
Cc1ccc(C)c(NC(=O)c2ccccc2O)c1	33	-8	0.5	51*	0.7	-2
O=C(OCC(=O)N1CCN(c2ccccc2)CC1)c1ccco1	25	-21	0.9	12	0.7	-2
CCN(CC)S(=O)(=O)c1cccc(-c2nnc(SCC(=O)c3cc(C)n(C)c3C)o2)c1	20	-2	0.7	34	0.8	-1
COCc1cc(C)nc(N2CCN(c3ccccc3)CC2)c1C#N	69*	13	2.4*	-139	0.3	0
CCOC(=O)Cc1csc(NC(=S)NC(=O)C(C)(C)C)n1	nt	nt	nt	nt	nt	13*
Cn1cnc(S(=O)(=O)N2CCc3ccccc32)c1	-4	1	1.3	-25	1	-1
CC(C)CCNC(=O)c1sc2ccc(S(=O)(=O)N3CCCCC3)cc2c1N	nt	nt	nt	nt	nt	-1
CC(C)(C)c1ccc(C(=O)CSc2n[nH]c(=O)[nH]c2=O)cc1	2	nt	0.5	53*	1	-1
COC(=O)NNC(=O)c1ccccc1C	-13	nt	1	-5	1.1	-1
CSc1ccccc1NC(=O)c1ccc(Br)o1	57*	nt	1.1	-9	0.4	-1
O=C(Nc1ncccn1)C1c2ccccc2Oc2ccccc21	nt	nt	nt	nt	nt	-2
O=S(=O)(Nc1ccc2c(c1)OCCO2)c1cnc[nH]1	12	8	0.2	78*	0.9	-2
COc1ccccc1NC(C)=O	8	17	0.9	7	0.9	-1
O=C(N/N=C/c1ccc(Cl)cc1Cl)c1n[nH]c2c1CCCC2	nt	nt	nt	nt	nt	-4
O=C(COC(=O)/C=C/c1ccc(OC(F)F)cc1)NCc1cccs1	nt	nt	nt	nt	nt	-1
CCOC(=O)c1ccc(NC(=O)c2ccc(CO)c(C(=O)NC3CCN(C(=O)OCC)CC3)c2)cc1	18	15	0.7	25	0.8	-1
CCOC(=O)c1c(-c2ccccc2)oc2ccc(OC)cc12	52*	-11	0.3	65*	0.5	-1
O=C(OC1Cn2c(=O)ccc(=O)n2C1)c1ccccc1	nt	nt	nt	nt	nt	0
COc1cc2c(cc1NC(=O)CN1C(=O)NC3(CCc4ccccc43)C1=O)oc1ccccc12 (stereo unspecified)	2	-15	0.6	38	1	-3
COc1cc2cc(CN(Cc3cccs3)C(=S)Nc3ccccc3)c(=O)[nH]c2cc1OC	nt	nt	nt	nt	nt	-4
SMILES	CYP2C19 inhib	MRP resist rev	CYP2C9 activ	CYP2C9 inhib	CYP2C19 act	MRP-1 activ
Cc1cccc(OCC(=O)Nc2nc3ccc([N+](=O)[O-])cc3s2)c1	70*	nt	0.1	91*	0.3	-2
Nc1ccc(C(=O)OCc2nc3ccccc3[nH]2)cc1	81*	-3	0.9	9	0.2	-2
CCOC(=O)N1CCN(C(=O)CCc2nc3sc4c(c3c(=O)[nH]2)CCCC4)CC1	nt	8	nt	nt	nt	nt
O=C(O)c1ccc(Br)c(S(=O)(=O)N2CCCC2)c1	8	6	1	3	0.9	-1
CCOC(=O)CC(=O)CSc1nnc2sc3ccccc3n12	9	10	2.3*	-132	0.9	0
Fc1ccccc1N1CCN(C(c2ccccn2)c2nnnn2C2CCCCC2)CC1 (stereo unspecified)	80*	9	0.2	77*	0.2	-2
COc1cccc(Cn2c(-c3cccs3)noc2=O)c1	82*	-5	0.7	30	0.2	-1
